The values that follow come from publication PMC4081100, “A DNA-binding-site landscape and regulatory network analysis for NAC transcription factors in Arabidopsis thaliana”.

Holding throughout (test): universal protein binding microarray (PBM); transcription factors of Arabidopsis thaliana; high values mean tight binding
In assay [1] the target is T1, GST-ANAC092(1-176) (Arabidopsis thaliana, UniProt Q9FKA0 1-176).
T1 sequence: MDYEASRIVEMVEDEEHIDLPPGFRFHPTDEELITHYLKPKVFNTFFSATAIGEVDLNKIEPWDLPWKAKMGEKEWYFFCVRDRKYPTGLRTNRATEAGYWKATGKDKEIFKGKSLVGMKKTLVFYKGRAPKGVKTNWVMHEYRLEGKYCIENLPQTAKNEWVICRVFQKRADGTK
The note with it: protein: recombinant; tags: GST; chain copies: 2; dsDNA, one strand shown. The method, boiled down: (§1)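 Binding is expressed as the normalised enrichment score (E-score). Proteins carrying a GST tag, whether NAC-domain, full-length or DNA-binding-domain forms, were induced in cells, and zinc acetate was added for zinc-finger proteins. After purification on glutathione–Sepharose 4B and quantification by A280 or anti-GST western blot, each was applied in duplicate at 200 to 500 nM final to custom all-10-mer Agilent 4 × 180K arrays made double-stranded by primer extension. Gapped and ungapped 8-mers were scored.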

In assay [2] the target is GST-NTL6(1-168) (Arabidopsis thaliana, UniProt Q9SCK6 1-168). The note with it: protein: recombinant; tags: GST; chain copies: 2; dsDNA, one strand shown. An outline of the steps:
as §1

Assay [3] deals with T2, GST-ATAF1 NAC domain (Arabidopsis thaliana, UniProt Q39013 7-158).
T2 sequence: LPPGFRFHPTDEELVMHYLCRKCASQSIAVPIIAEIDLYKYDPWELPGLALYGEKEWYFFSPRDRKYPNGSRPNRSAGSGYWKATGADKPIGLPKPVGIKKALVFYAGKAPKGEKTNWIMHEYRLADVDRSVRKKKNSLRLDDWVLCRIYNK
To be noted: protein: recombinant; tags: GST; chain copies: 2; dsDNA, one strand shown. The method, boiled down:
as §1

Assay [4] addresses T3, GST-ANAC092(1-285) full length (Arabidopsis thaliana, UniProt Q9FKA0 1-285).
T3 sequence: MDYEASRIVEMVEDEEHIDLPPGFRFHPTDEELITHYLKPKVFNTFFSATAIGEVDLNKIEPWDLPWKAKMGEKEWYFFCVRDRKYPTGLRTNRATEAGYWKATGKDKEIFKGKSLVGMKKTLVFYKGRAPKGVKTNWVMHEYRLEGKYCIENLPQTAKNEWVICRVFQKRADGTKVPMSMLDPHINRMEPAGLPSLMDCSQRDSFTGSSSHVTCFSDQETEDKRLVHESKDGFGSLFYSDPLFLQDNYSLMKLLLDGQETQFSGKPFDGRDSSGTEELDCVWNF
The note with it: protein: recombinant; tags: GST; chain copies: 2; dsDNA, one strand shown. The method, boiled down:
as §1

Assay [5] has as its target T4, GST-NST2(1-184) (Arabidopsis thaliana, UniProt Q9M274 1-184).
T4 sequence: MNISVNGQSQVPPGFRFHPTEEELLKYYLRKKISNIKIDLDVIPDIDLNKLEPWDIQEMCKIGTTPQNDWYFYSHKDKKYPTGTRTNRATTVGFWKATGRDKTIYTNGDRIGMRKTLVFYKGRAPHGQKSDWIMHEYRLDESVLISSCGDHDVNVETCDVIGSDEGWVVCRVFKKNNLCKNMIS
The note with it: protein: recombinant; tags: GST; chain copies: 2; dsDNA, one strand shown. An outline of the steps: as §1

The target in assay [6] is T5, GST-SND1(1-203) (Arabidopsis thaliana, UniProt Q9LPI7 1-203).
T5 sequence: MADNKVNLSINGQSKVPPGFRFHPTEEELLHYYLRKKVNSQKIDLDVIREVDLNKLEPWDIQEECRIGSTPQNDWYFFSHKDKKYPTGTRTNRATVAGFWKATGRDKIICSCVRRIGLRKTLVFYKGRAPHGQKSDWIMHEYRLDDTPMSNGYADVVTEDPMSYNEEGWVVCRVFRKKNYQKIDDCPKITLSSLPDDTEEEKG
The note with it: protein: recombinant; tags: GST; chain copies: 2; dsDNA, one strand shown. The method, boiled down: as §1

In assay [7] the target is T6, GST-VND3 NAC domain (Arabidopsis thaliana, UniProt Q9FH59 12-162).
T6 sequence: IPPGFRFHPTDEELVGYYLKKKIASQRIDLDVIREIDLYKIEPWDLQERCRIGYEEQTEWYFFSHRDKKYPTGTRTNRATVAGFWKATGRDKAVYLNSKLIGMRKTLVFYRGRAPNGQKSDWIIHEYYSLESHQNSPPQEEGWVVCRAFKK
The note with it: protein: recombinant; tags: GST; chain copies: 2; dsDNA, one strand shown. The method, boiled down: as §1

The target of assay [8] is T7, GST-VND7 NAC domain (Arabidopsis thaliana, UniProt Q9C8W9 9-158).
T7 sequence: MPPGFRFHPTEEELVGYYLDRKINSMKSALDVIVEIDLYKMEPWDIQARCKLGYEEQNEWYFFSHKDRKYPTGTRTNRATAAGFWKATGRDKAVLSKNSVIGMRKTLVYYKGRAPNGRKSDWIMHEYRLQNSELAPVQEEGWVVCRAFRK
The note with it: protein: recombinant; tags: GST; chain copies: 2; dsDNA, one strand shown. An outline of the steps: as §1

Assay [9] has as its target GST-WRKY1(266-371) (Arabidopsis thaliana, UniProt Q9SI37 266-371). To be noted: protein: recombinant; tags: GST; dsDNA, one strand shown. The method, boiled down: as §1
For assay [10], the target named is T8, GST-ANAC019 NAC domain (Arabidopsis thaliana, UniProt Q9C932 14-162).
T8 sequence: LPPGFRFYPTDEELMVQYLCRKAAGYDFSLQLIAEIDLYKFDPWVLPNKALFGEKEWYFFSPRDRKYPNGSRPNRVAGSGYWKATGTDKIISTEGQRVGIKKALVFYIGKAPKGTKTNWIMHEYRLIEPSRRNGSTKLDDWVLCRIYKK
The note with it: protein: recombinant; tags: GST; chain copies: 2; dsDNA, one strand shown. The method, boiled down: as §1

Assay [11] has as its target T9, GST-ANAC055(1-171) (Arabidopsis thaliana, UniProt Q9LDY8 1-171).
T9 sequence: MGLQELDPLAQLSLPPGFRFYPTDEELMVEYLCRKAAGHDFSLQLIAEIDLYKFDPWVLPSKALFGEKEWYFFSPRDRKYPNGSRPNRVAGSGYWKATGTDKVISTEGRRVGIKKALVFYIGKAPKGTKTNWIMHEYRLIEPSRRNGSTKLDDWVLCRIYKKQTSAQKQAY
The note with it: protein: recombinant; tags: GST; chain copies: 2; dsDNA, one strand shown. An outline of the steps:
as §1

Assay [12] concerns the target T10, GST-NAP(1-166) (Arabidopsis thaliana, UniProt O49255 1-166).
T10 sequence: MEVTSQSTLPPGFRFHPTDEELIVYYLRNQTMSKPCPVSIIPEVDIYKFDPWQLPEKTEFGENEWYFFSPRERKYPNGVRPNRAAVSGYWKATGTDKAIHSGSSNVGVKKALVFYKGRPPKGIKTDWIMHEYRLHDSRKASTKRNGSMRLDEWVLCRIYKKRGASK
To be noted: protein: recombinant; tags: GST; chain copies: 2; dsDNA, one strand shown. The method, boiled down:
as §1

In assay [13] the target is T11, GST-NTL8 NAC domain (Arabidopsis thaliana, UniProt Q9XIN7 14-156).
T11 sequence: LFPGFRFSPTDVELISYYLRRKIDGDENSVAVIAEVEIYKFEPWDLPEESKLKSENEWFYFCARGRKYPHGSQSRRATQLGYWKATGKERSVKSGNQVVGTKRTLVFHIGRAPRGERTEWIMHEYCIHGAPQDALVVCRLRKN
The note with it: protein: recombinant; tags: GST; chain copies: 2; dsDNA, one strand shown. The method, boiled down: as §1

Sequence of GST-NTL6(1-168) (Q9SCK6 1-168): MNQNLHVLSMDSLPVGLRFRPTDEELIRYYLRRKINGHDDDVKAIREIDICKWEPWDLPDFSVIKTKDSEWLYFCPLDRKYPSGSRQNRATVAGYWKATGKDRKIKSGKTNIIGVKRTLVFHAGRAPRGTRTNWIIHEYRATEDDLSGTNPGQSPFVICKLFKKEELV
Sequence of GST-WRKY1(266-371) (Q9SI37 266-371): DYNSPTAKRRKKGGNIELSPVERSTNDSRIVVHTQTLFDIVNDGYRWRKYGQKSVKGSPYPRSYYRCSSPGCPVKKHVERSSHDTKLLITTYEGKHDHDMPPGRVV

GCAAGTCA: the binding signal was 0.187 E-score in assay [1]; 0.0738 E-score in [2]; 0.0771 E-score in [3]; 0.301 E-score in [4]; 0.0804 E-score in [5]; 0.175 E-score in [6]. For the same sequence, the binding signal in assay [7] came out at 0.115 E-score; in assay [8], 0.12 E-score; in assay [9], 0.423 E-score.

For the sequence CGTATACG, the binding signal stood at 0.195 E-score in [1]; 0.354 E-score in assay [10]; 0.363 E-score in assay [11]; 0.407 E-score in assay [3]; 0.283 E-score in assay [4]; 0.397 E-score in assay [12]. For the same sequence, the binding signal in [5] was 0.0918 E-score; in assay [6] it was 0.0859 E-score; in assay [7], 0.321 E-score; in [8] it was 0.395 E-score; in [9], 0.0731 E-score.

Consider AAGTAATA, for which the binding signal was determined as 0.31 E-score in [1]; 0.428 E-score in assay [2]; 0.215 E-score in assay [11]; 0.207 E-score in [3]; 0.327 E-score in assay [4]; 0.14 E-score in assay [12]. Further, the binding signal in [5] was determined as 0.274 E-score; in [13] it was 0.211 E-score; in assay [6], 0.294 E-score; in [7], 0.216 E-score; in assay [8], 0.136 E-score; in [9], 0.074 E-score.

On to GTCAACAC, for which the binding signal in [1] worked out at 0.238 E-score; in assay [10], 0.138 E-score; in assay [11] it was 0.173 E-score; in assay [3] it was 0.092 E-score; in [4] it was 0.23 E-score; in assay [12] it was 0.163 E-score. The binding signal is 0.134 E-score in assay [5]; 0.134 E-score in [6]; 0.133 E-score in assay [7]; 0.154 E-score in assay [8]; 0.478 E-score in assay [9].

As for AAGGAAAG, the binding signal in assay [1] was found to be 0.261 E-score; in [2] it was 0.398 E-score; in assay [10], 0.104 E-score; in assay [11], 0.181 E-score; in assay [3] it was 0.0767 E-score; in [4] it was 0.186 E-score. Moreover, the binding signal in assay [5] is 0.239 E-score; in [13], 0.467 E-score; in assay [6], 0.262 E-score; in assay [7], 0.0708 E-score; in assay [8], 0.117 E-score; in assay [9] it was 0.0652 E-score.

Turning to GCGTGTCA, the binding signal turned out to be 0.331 E-score in assay [1]; 0.231 E-score in assay [10]; 0.195 E-score in assay [11]; 0.193 E-score in [3]; 0.408 E-score in [4]; 0.186 E-score in assay [12]. The binding signal was 0.0663 E-score in [5]; 0.0867 E-score in [6]; 0.0583 E-score in assay [7]; 0.189 E-score in assay [8]; 0.0865 E-score in assay [9].

For the sequence GACGTAAA, the binding signal came to 0.355 E-score in assay [1]; 0.298 E-score in assay [10]; 0.256 E-score in assay [11]; 0.365 E-score in assay [3]; 0.399 E-score in [4]; 0.311 E-score in [12]. For the same sequence, the binding signal worked out at 0.333 E-score in assay [5]; 0.431 E-score in assay [6]; 0.329 E-score in assay [7]; 0.204 E-score in assay [8]; 0.0785 E-score in assay [9].
